Data: the supplement of paper PMC9262897, “Low-cost anti-mycobacterial drug discovery using engineered E. coli” (Nature Communications, 2022)
Structures can show the parent of a compound that is named as a salt. ± gives the standard deviation of the averaged measurements.

System: E. coli TESEC Mtb Alr
Test: growth (OD600 after 10 h); higher = more growth (less inhibition)
Conditions: compound 0.1 mM
Protocol: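 TESEC Mtb Alr E. coli, or the Alr+ wild-type control, in 384-well plates with Prestwick library compounds at 0.1 mM and 1% DMSO, across arabinose induction levels of 1E3 to 1E7 nM. Growth is read as OD600 after 10 h at 37 °C in triplicate biological replicates.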

[1] = arabinose 1000 nM, raw OD600 reference: median of DMSO wells 0.294, cell-free background 0.041
[2] = arabinose 10000 nM, raw OD600 reference: median of DMSO wells 0.264, cell-free background 0.041
[3] = arabinose 100000 nM, raw OD600 reference: median of DMSO wells 0.201, cell-free background 0.041
[4] = arabinose 1000000 nM, raw OD600 reference: median of DMSO wells 0.193, cell-free background 0.041
[5] = arabinose 10000000 nM, raw OD600 reference: median of DMSO wells 0.146, cell-free background 0.041

Compound	growth [1]	growth [2]	growth [3]	growth [4]	growth [5]
CN(C)CCOC1=Cc2ccccc2Sc2ccc(Cl)cc21 [Zotepine]	0.186 ± 0.0076	0.177 ± 0.0016	0.215 ± 0.0073	0.0636 ± 0.0007	0.0782 ± 0.003
CC[C@H]1OC(=O)[C@H](C)[C@@H](O[C@H]2C[C@@](C)(OC)[C@@H](O)[C@H](C)O2)[C@H](C)[C@@H](O[C@@H]2O[C@H](C)C[C@H](N(C)C)[C@H]2O)[C@](C)(O)C[C@@H](C)[C@@H]2N[C@@H](COCCOC)O[C@H]([C@H]2C)[C@]1(C)O [Dirithromycin]	0.04193 ± 0.00015	0.03907 ± 0.00012	0.044 ± 0.00057	0.0396 ± 0.0001	0.0428 ± 0.0002
OC(CCN1CCCC1)(c1ccccc1)C1CCCCC1 (stereo not given) [Procyclidine hydrochloride]	0.297 ± 0.018	0.266 ± 0.0065	0.194 ± 0.011	0.163 ± 0.0092	0.148 ± 0.0059
O=C1C(=O)c2ccccc2C(O)=C1C1CCC(c2ccc(Cl)cc2)CC1 (stereo not given) [Atovaquone]	0.2 ± 0.0057	0.182 ± 0.015	0.151 ± 0.015	0.105 ± 0.0069	0.133 ± 0.0044
COc1cc2nc(N3CCN(C(=O)c4ccco4)CC3)nc(N)c2cc1OC [Prazosin hydrochloride]	0.319 ± 0.019	0.239 ± 0.0065	0.185 ± 0.008	0.147 ± 0.015	0.226 ± 0.0067
NCc1ccccc1CC(=O)N[C@@H]1C(=O)N2C(C(=O)O)=C(CSc3nnnn3CC(=O)O)CS[C@H]12 [Ceforanide]	0.324 ± 0.0083	0.167 ± 0.0036	0.238 ± 0.016	0.161 ± 0.0024	0.206 ± 0.0071
OC(CCCN1CCCCC1)(c1ccccc1)c1ccccc1 [Diphenidol hydrochloride]	0.278 ± 0.0057	0.257 ± 0.0075	0.2 ± 0.02	0.162 ± 0.0026	0.137 ± 0.0047
CNCCCC12CCC(c3ccccc31)c1ccccc12 [Maprotiline hydrochloride]	0.256 ± 0.016	0.276 ± 0.0088	0.246 ± 0.032	0.134 ± 0.0037	0.169 ± 0.0019
